# Laboratory results reported in PubChem BioAssay AID2732 (Emory University Molecular Libraries Screening Center, 2010).
# In all, about 220,000 compounds went through this assay and about 8,200 (3.7%) were called active. The sample holds actives, similar compounds and a random draw of the others, so the mix is not that of the screen. A number with no mark means an inactive call.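 The calls were made as follows: active = compounds that reduced the stress-induced luciferase reporter signal by more than about 70% of percent inhibition (limit read from the data); inactive = the rest.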
# Assay: blockers of ER-stress CHOP reporter expression – cell-based, unfolded protein response, luciferase reporter, primary screen (AID 2732);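 also: 0% = tunicamycin plus vehicle and 100% = wells without tunicamycin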
# Settings: CHO-K1 CHOP-promoter luciferase, tunicamycin-induced, 15-18 h; at 10 µM; hits give high values
row,Structure (SMILES),inhibition
1,COc1cc(/C=N\Nc2nc(-c3cccs3)c(NC(C)=O)s2)ccc1O,-7.52%
2,COc1cc(C=O)c(Br)cc1OCC(=O)NCc1ccccc1,18%
3,Cn1nc(C(F)(F)F)cc1C(=O)O,13.6%
4,O=S(=O)(NCc1ccco1)c1cnc(Cl)c(Cl)c1,-45.5%
5,Cc1nnc(SCC(=O)N/N=C/c2cn(-c3ccccc3)nc2-c2ccc(F)cc2)n1-c1ccccc1,97.1% (active)
6,Cc1nnc(SCc2cc(=O)[nH]c(N3CCN(Cc4ccccc4)CC3)n2)s1,39.7%
7,CCSc1nc(C)nc2c1oc1ccccc12,97.9% (active)
8,CCOc1ccc(/C=N/NC(=O)CSc2ccccn2)cc1O,3.02%
9,CCCOc1ccccc1C1CC(=O)Nc2cc3c(cc21)OCO3 (configuration not stated),85.8% (active)
10,CCOC(=O)c1ccc(NC(=O)c2nc[nH]c2C(=O)N[C@@H](CCCCNC(=O)OC(C)(C)C)C(=O)OC(C)(C)C)cc1,44.5%
11,CCOC(=O)COc1ccc([N+](=O)[O-])cc1,3.34%
12,Oc1c(Br)cc(/C=N/NC(=S)NCC2CCCO2)cc1Br (configuration not stated),22.4%
13,Cc1ccc2c(c1)C(c1ccccc1)N(C(=O)c1ccc(S(=O)(=O)N3CCOCC3)cc1)CC(=O)N2 (configuration not stated),18%
14,COc1ccc(CNC(=O)CCCn2nc(C)c([N+](=O)[O-])c2C)cc1,11.7%
15,Cc1cc2ccccc2n1CCC(=O)O,6.98%
16,CC(=O)N(OCc1ccc(OC(C)C)c(Cl)c1)C(C)=O,-4.06%
17,CCc1ccccc1NC(=O)/C(=C/c1ccccc1)c1ccccc1,84.8% (active)
18,CC(=O)Nc1nc2c(s1)C(=O)NCC(C)(C)C2,12.8%
19,Cc1nc(C(=O)NCc2ccccc2)sc1C1(C)CC(c2cccnc2)=NO1 (configuration not stated),22.9%
20,COc1ccc(CCNS(=O)(=O)c2cccc3cccnc23)cc1OC,0.78%
21,O=C(c1ccc(Cl)c([N+](=O)[O-])c1)N1CCN(c2ccccc2)CC1,-20.4%
22,COc1cc(/C=N/O)cc(Br)c1OCc1cccc(Cl)c1,108% (active)
23,Fc1ccccc1/C=C1\CCCC2=C1Nc1ncnn1C2c1ccccc1F (configuration not stated),108% (active)
24,COc1ccc(COCC(O)CN2CCC(C(N)=O)CC2)cc1 (configuration not stated),-5.79%
25,COCCN(Cc1cc2cc3c(cc2nc1Cl)OCO3)C(=O)c1cccc(C)c1,27.4%
26,O=C(NNc1ncnc2c1cnn2-c1ccccc1)c1ccco1,2.45%
27,C=CCNC(=O)c1ccc2c3n(nc2c1)-c1ccc(C)cc1CO3,-2.7%
